Experimental data as given in ChEMBL document CHEMBL3433997, “St. Jude Leishmania screening dataset” (2016).

Tests used:
Type in all cases: functional
[1] = biological target: Solute carrier family 2, facilitated glucose transporter member 1 (Homo sapiens) (UniProt P11166); experiment: ST_JUDE_LEISH: Cytotoxicity at 2uM final concentration against transgenic Leishmania Mexicana promastigotes LmGLUT1 that are glucose transport deficient and complemented with the human glucose transporter GLUT1. Activity is measured by DNA content using SYBR green in vitro
[2] = biological target: Hexose transporter 1 (Plasmodium falciparum) (UniProt O97467); experiment: ST_JUDE_LEISH: Cytotoxicity at 2uM final concentration against transgenic Leishmania Mexicana promastigotes LmPfHT that are glucose transport deficient and complemented with the Plasmodium falciparum hexose transporter. Activity is measured by DNA content using SYBR green in vitro
[3] = biological target: Glucose transporter (Leishmania mexicana) (UniProt O61059); experiment: ST_JUDE_LEISH: Cytotoxicity at 2uM final concentration against transgenic Leishmania Mexicana promastigotes LmGT2 that are glucose transport deficient and complemented with the L. Mexicana glucose transporter 2. Activity is measured by DNA content using SYBR green in vitro

Sequence of Solute carrier family 2, facilitated glucose transporter member 1 (Homo sapiens) (P11166 whole entry): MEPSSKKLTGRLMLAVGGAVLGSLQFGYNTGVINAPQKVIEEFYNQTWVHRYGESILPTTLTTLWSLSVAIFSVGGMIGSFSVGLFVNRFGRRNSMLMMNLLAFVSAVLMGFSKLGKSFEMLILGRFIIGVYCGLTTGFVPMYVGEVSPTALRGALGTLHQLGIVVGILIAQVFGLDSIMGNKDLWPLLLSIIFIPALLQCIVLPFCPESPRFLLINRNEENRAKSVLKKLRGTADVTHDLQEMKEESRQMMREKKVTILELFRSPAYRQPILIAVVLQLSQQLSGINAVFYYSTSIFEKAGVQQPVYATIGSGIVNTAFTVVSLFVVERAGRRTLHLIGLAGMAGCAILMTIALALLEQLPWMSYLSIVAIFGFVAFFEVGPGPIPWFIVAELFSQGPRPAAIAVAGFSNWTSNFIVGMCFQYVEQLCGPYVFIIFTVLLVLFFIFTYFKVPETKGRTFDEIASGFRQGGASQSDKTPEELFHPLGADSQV

Row | Structure (SMILES) | inhibition [1] [%] | inhibition [2] [%] | inhibition [3] [%]
1 | NC1CCCN(Cc2ccc(-c3cccc(-c4nc5cc(F)ccc5[nH]4)c3)cc2)C1 (configuration not stated) | -0.79 | 0.23 | -1.33
2 | CN(C)CCOc1ccc(N2CCN(CCCCNC(=O)c3ccc(/C=C/c4cc(Cl)cc(Cl)c4)cc3)CC2)cc1 | -0.63 | 0.08 | -0.38
3 | COc1ccc(-c2cncc3ccc(C(=O)NCCCn4ccnc4)nc23)cc1 | 7.45 | 8.66 | 7.3
4 | Nc1nc(N)c2c(Oc3cccc4ccccc34)cccc2n1 | 4.57 | 2.3 | 3.17
5 | O=C(/C=C/c1ccc(Cl)c(Cl)c1)N1CCC(CCN2CCC(c3c[nH]c4ccncc34)CC2)CC1 | 3.03 | 4.39 | 6.65
6 | c1ccc(-c2cc(NCc3cccc4ccccc34)c3[nH]ncc3n2)cc1 | 5.11 | 5.96 | 6.54
7 | CN1CCN(CCCN(C(=O)Nc2cc(C(F)(F)F)cc(C(F)(F)F)c2)c2ccccc2Cc2ccccc2)CC1 | 0.6 | 0.83 | -8.69
8 | Nc1nc2c(ncn2COC2COP(=O)(O)OC2)c(=O)[nH]1 (configuration not stated) | 12.2 | 12 | 12.3
9 | N=C(N)c1ccc(C(=O)Nc2cccc(C(=N)N)c2)cc1 | -0.57 | 0.84 | -0.81
10 | Cc1ccccc1C1CCN(C2CCC(NC(=O)/C=C/c3cc(F)ccc3C(F)(F)F)CC2)CC1 (configuration not stated) | 0.1 | -0.94 | 1.99
11 | CC1CCCC(NC(=O)CCOc2ccccc2)C1 (configuration not stated) | 7.23 | 6.34 | 6.88
12 | Cc1cccc2nc(-c3ccc(-c4ccc(CNC(C)C)cc4)cc3)[nH]c12 | 21.6 | 25.1 | 15.7
13 | Cc1cc(Nc2ccc(Cl)c(Cl)c2)n2nc(C)nc2n1 | -1.71 | -1.26 | 0.04
14 | COc1ccc(O)c(C(=O)c2cc(C(=O)NC3CCCCC3)c(=O)n(C3CCCCC3)c2)c1 | 5.33 | 4.33 | 3.2
15 | N#Cc1ccc(-c2ccc3nc(N4CCCN(C5CCC5)CC4)ccc3c2)cc1 | 6.14 | 7 | 6.34
16 | COc1ccc(-c2cc(C(=O)Nc3ccc(CCCN(C)Cc4ccc(OC)c(OC)c4)cc3)c3ccccc3n2)cc1 | 13.6 | 2.41 | 1.44
17 | CCCc1cc(C(C)=O)ccc1OCCCON1C(=N)N=C(N)NC1(C)C | 22.1 | 29.3 | 20.5

Row | Structure (SMILES) | inhibition [1] [%] | inhibition [2] [%] | inhibition [3] [%]
18 | Cn1c(Nc2cc(C(C)(C)C)on2)nc2cc(Nc3ccnc(Nc4ccc(CS(C)(=O)=O)cc4)n3)ccc21 | 1.46 | 1.48 | 2.34
19 | CN(CCC(CCN1CCC(c2c[nH]c3ccccc23)CC1)c1ccccc1)C(=O)Nc1ccc(Cl)c(Cl)c1 (configuration not stated) | 2.82 | 0.21 | 0.72
20 | N#Cc1cccc(CN2CCCN(c3ccc(NC(=O)c4cccs4)cc3)CC2)c1 | 4.81 | 4.44 | 4.34
21 | CC(NC(=O)NC1CCC(CCN2CCCc3ccccc32)CC1)c1cccc2ccccc12 (configuration not stated) | 0.93 | 1.8 | -1.84
22 | CCCNC(=O)C1Cc2cc(OC)c(OC)cc2C2(N1)C(=O)N(Cc1cccc(OC)c1)c1ccccc12 (configuration not stated) | -1.15 | 0.36 | -0.47
23 | CN1CCC(c2c[nH]c3ccc(NC(=O)Nc4ccc(-c5ccncc5)cc4Cl)cc23)CC1 | 1.45 | 1.38 | 2.14
24 | O=C(c1ccccc1NN=C1C(=O)N(c2ccccc2)N=C1c1ccccc1)N1CCOCC1 | -1.67 | 1.67 | 8.03
25 | O=C(/C=C/c1ccc(Cl)c(Cl)c1)NCCCCCCN1CCN(C(=O)Nc2cc(Cl)nc(Cl)c2)CC1 | 2.96 | 2.93 | 2.49
26 | CN(C)CCOc1cc(NC(=O)/C=C/c2cccc3ccccc23)ccc1I | 10.4 | 8.1 | 8.23
27 | CCOC(=O)c1c(CSc2ccccc2)oc2cc(CN(C)C)c(O)c(Cl)c12 | 1.18 | 0.44 | -0.41
28 | COCCN(C)c1ccc(C(=O)Nc2ccccc2)cc1NS(=O)(=O)Cc1ccccc1 | 10.2 | 8.35 | 3.54
29 | COc1ccc2nccc([C@@H](O)CN3CCC(NCCOc4ccccc4[N+](=O)[O-])CC3)c2c1 | 2.3 | 2.26 | 0.09
30 | CNC(=O)c1cc(NCCCNCc2ccc(Cl)c(C(F)(F)F)c2)nc2ccccc12 | -1.98 | -1.73 | -2.48
31 | O=C(CC1CCCC1)Nc1ccc2c(c1)CCC2 | 2.83 | 3.17 | 1.69
32 | c1cc(-c2ccc(CNCc3ccsc3)cc2)cc(-c2nc3ccccc3[nH]2)c1 | 1.08 | 3.56 | -2.01
33 | N=c1n(Cc2ccccc2)c2ccccc2n1CC(O)c1ccc(Cl)cc1 (configuration not stated) | 1.36 | 2.09 | 1.14
34 | O=C(Nc1ccc(C(F)(F)F)cc1)c1cc(Br)cnc1NCCCn1ccnc1 | -0.53 | -4.7 | -3.55
